Screens from PubChem BioAssay.
H9c2 protect: protects H9c2 cardiomyocytes from peroxide injury | protection from H2O2 cell death, % at 20 µM | H2O2 injury protection, ATPLite, 2 h | actives 0.63% (n = 360,000);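 active means compounds giving at least 50% protection of heart cells from peroxide-induced death in the single-dose screen, raw or plate-pattern-corrected value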;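 further: 0% = DMSO wells with peroxide and 100% = DMSO wells without peroxide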
GRIN3A LBD mod: modulators (binders) of human NR3A ligand-binding domain; actives 2.5% (n = 340,000); NR3A LBD differential scanning fluorimetry, Tm shift; 0% = protein alone, 100% = glycine-bound protein; AID 1259313; Tm shift relative to glycine control, % at 25 µM;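 active means melting temperature shift of at least 10% of the positive control shift, at one fixed dose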
NTR1 ag: activates human neurotensin receptor 1. NTR1-U2OS beta-arrestin-GFP spot imaging, agonist mode. AID 493036. activation, % at 20 µM. actives 0.17% (n = 330,000). P30989;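 active means activation at or above 40% of the spot to cytoplasm intensity ratio, with at least 20 cells analyzed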;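 further: 0% = DMSO without peptide and 100% = 100 nM NTR1 peptide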
Target sequence (P30989 whole entry, looked up): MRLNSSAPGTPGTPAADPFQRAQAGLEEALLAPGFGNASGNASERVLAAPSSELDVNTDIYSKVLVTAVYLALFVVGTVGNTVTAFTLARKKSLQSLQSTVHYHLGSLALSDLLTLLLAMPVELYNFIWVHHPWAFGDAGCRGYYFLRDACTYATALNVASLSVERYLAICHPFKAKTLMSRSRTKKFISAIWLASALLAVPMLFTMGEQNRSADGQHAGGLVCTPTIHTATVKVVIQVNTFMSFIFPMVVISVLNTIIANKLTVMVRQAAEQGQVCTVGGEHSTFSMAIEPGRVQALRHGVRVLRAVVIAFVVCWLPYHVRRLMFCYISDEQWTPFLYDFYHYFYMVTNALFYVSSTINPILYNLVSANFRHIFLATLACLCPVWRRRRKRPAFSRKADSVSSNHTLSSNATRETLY
AI-2 QS mod: Vibrio harveyi AI-2 quorum sensing modulation; activity change, % at 7.5 µM; AID 2094; actives 0.4% (n = 300,000); Vibrio harveyi JMH597 AI-2 luminescence/OD600 ratio, 9 h; hits give low values; strain lacks LuxN and CqsS sensors; 0 = neutral-control median; in the data active means activity change below about -75%, passing the limit was not always enough;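 further: luminescence divided by OD600 gain over 9 h not by final OD600 alone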
AHR act: activators of human aryl hydrocarbon receptor | P35869 | AHR-responsive luciferase reporter cells, luminescence | activation, % at 5 µM | actives 2.5% (n = 320,000) | AID 2796; in the data active means activation above about 47%;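 further: 0% = vehicle wells and 100% = reference agonist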
Mot1-301 SUMO: blocks SUMOylation pathway, rescuing yeast Mot1-301 growth; S. cerevisiae Mot1-301 growth rescue, ATP luminescence, 38.5C; percent above DMSO median, 100 means doubled; growth rescue, % at 18.8 µM; actives 1% (n = 320,000); AID 2716;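 active means every valid replicate shows activation above 250% relative to neutral control wells; inactive means the rest, any valid replicate at or below 250%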;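 further: OY570 slx delta 5 strain wells were the positive control but not used for scaling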
AHR act cf: confirmation of human aryl hydrocarbon receptor activators; human cells, AHR-responsive luciferase reporter, luminescence; AID 2845; actives 87% (n = 2,300); shares compounds with AHR act; activation, % at 9 µM; in the data active means activation above about 49%;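 further: HepG2 hepatoma cells carrying a DRE-driven firefly luciferase reporter; 0% = vehicle wells and 100% = reference agonist wells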
PXR counter: counter-screen for AHR activators: human PXR activators; activation, % at 11.6 µM; cell-based PXR reporter, luciferase luminescence; shares compounds with AHR act; actives 88% (n = 2,300); in the data active means activation above about 11%;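 further: human hepatoma DPX-2 cells expressing full-length human PXR; 0% = DMSO and 100% = reference agonist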
* hit, by the source's call; i = inactive; / = no result given. Compounds with a hit are over-represented: about 6.2% of the library has one in this group of screens.

SMILES	H9c2 protect	GRIN3A LBD mod	NTR1 ag	AI-2 QS mod	AHR act	Mot1-301 SUMO	AHR act cf	PXR counter
Cc1ccc(Nc2nc(NCCO)nc3c2cnn3C)cc1Cl	7	0	4	-11	81*	-13	120*	16*
O=C(Nc1ccc(Cl)cc1)c1sccc1-n1cccc1	-6	-41	1	1	138*	2	145*	28*
Cc1occc1C(=O)Nc1ccc(Br)cc1F	-2	2	2	25	25	-8	/	/
Nc1nc2ccc(NC(=O)c3ccco3)cc2s1	-6	-2	-2	3	82*	-16	52*	15*
CC1(c2ccc(OC(F)F)cc2)NC(=O)N(CC(=O)N2CCN(C(=O)c3ccco3)CC2)C1=O (stereo not given)	-4	2	0	/	1	26	/	/
Cc1ccc(-n2c(=O)[nH]cc(C(=O)Nc3ccc4c(c3)OCO4)c2=O)cc1C	-5	0	8	37	88*	-3	68*	/
COc1cc(NC(=O)c2ccc(Cl)cc2Cl)ccc1NC(=O)c1cccs1	0	-1	6	11	5	-23	/	/
CC(=O)N1N=C2/C(=C/c3ccccc3)CCCC2C1c1ccccc1 (stereo not given)	-13	-2	3	4	100*	-21	87*	101*
C[C@@H]1CC=C[C@H]2[C@H]1C(=O)N(Cc1ccccc1)[C@H]2c1ccc(-c2ccc(N(C)C)cc2)cc1F	-12	1	-5	16	4	14	/	/
CS(=O)(=O)N(CC(=O)Nc1cccc([N+](=O)[O-])c1)c1ccccc1	2	-2	-1	16	90*	-22	48*	83*
CCOC(=O)C1(C)CCCN1C(=O)c1ccc2ccccc2c1 (stereo not given)	-4	/	/	/	/	/	/	/
CCOC(=O)C1CCN(CC(C)(C)NS(=O)(=O)c2ccc(C)cc2)CC1	-3	1	2	32	0	46	/	/
COc1ccc(F)cc1C1=CC(=O)C[C@H](c2ccc3c(c2)OCO3)C1	4	-4	2	/	86*	-2	73*	112*
Cn1nc(C(=O)Nc2ccc3c(c2)OCO3)c2ccccc2c1=O	5	0	0	-3	123*	-11	107*	10
Cn1cc(/C=C2\SC(=O)N(c3ccccc3)C2=O)c2ccccc21	1	2	7	15	99*	-5	69*	20*
CNC(=O)COC(=O)c1ccccc1Oc1ccccc1	7	-2	-3	20	-1	13	/	/
CCc1sc(C(=O)Nc2cc(Cl)ccc2N2CCCCC2)cc1C	-18	1	1	3	1	45	/	/
OCCOCCn1c(CCNc2nc(-c3ccc(F)cc3)cs2)nc2cc(C(F)(F)F)ccc21	-14	-5	2	-11	91*	-2	50*	27*
COc1ccc(C(=O)c2oc3ccccc3c2NC(C)=O)cc1	-1	1	-1	11	173*	3	148*	14*
Cn1c(CNc2ccc(Br)cc2)nc2ccccc21	-12	-2	5	10	108*	8	185*	48*
COc1ccc(C(=O)Nc2ccccc2C(=O)N/N=C/c2ccco2)cc1	-21	-1	2	19	137*	-8	100*	29*
O=C(CSc1nc(O)cc(=O)n1-c1ccc(Cl)c(Cl)c1)Nc1ccc(Cl)cc1Cl	-5	-4	1	11	2	3	/	/
CCOc1ccc(S(=O)(=O)N2CCCC(C(=O)NCC3CCCO3)C2)cc1 (stereo not given)	-1	0	-1	18	2	4	/	/
CSCCC(c1nnnn1C1CCCC1)N1CCN(C/C=C/c2ccccc2)CC1 (stereo not given)	-2	/	/	/	/	/	/	/
Cc1ccc(C(=O)N=c2sccn2C)cc1C	-9	-2	0	26	194*	-10	136*	41*
SMILES	H9c2 protect	GRIN3A LBD mod	NTR1 ag	AI-2 QS mod	AHR act	Mot1-301 SUMO	AHR act cf	PXR counter
C=C(C)CNC(=S)N/N=C(\C)c1ccc(-n2ccnc2)cc1	8	-1	3	-21	94*	-7	98*	36*
COc1ccc(CCNC(=O)CC2Oc3ccc(Cl)cc3NC2=O)cc1OC (stereo not given)	11	1	-2	26	98*	-9	3	46*
Cn1ncc(Br)c1C(=O)Nc1ccc(F)cc1F	2	1	-1	15	85*	1	80*	17*
CC(C)c1ccc(S(=O)(=O)/N=C2\C=C(NS(=O)(=O)c3ccccc3)C(=O)c3ccccc32)cc1	-13	1	/	87	83*	-26	20	130*
CCOC(=O)c1cnc2c(-c3ccccc3)c(-c3ccccc3)nn2c1C	-7	-1	8	17	2	166	/	/
O=C(Nc1ccc(Cl)cc1)c1cccc(S(=O)(=O)Nc2ccccn2)c1	2	-9	0	9	91*	52	77*	34*
CCCCC1Cc2[nH]c(=S)[nH]c(=O)c2C(c2ccc(F)cc2)O1 (stereo not given)	2	/	/	/	/	/	/	/
CC(C(=O)OCC(=O)c1ccccc1)N1C(=O)c2ccccc2C1=O (stereo not given)	12	-3	2	26	-2	-11	/	/
COc1ccccc1C(CNc1ncccc1[N+](=O)[O-])N(C)C (stereo not given)	0	-1	-1	-10	1	-10	/	/
Cc1cc(NC(=O)C(C)SCC(=O)N(C)Cc2ccccc2F)no1 (stereo not given)	-8	1	0	/	-2	6	/	/
O=C(Nc1cc2c(cc1Cl)OCCO2)c1ccco1	-5	-1	-3	24	-11	12	/	/
Cc1cccc(NC(=O)c2cc(=O)[nH]c3ccccc23)c1	7	0	0	25	89*	-14	90*	11*
O=C(Nc1cccc(Cl)c1)Nc1ccnc(-c2cccnc2)n1	47	10	17	13	148*	-8	129*	12*
Clc1ccc(-c2nc3ncccn3c2Cl)cc1	-8	0	1	-1	87*	10	148*	55*
CCOc1cc(/C=N/Nc2ccc(S(=O)(=O)Nc3ccccc3C(=O)O)cc2[N+](=O)[O-])cc(Cl)c1O	4	/	/	/	/	/	/	/
COc1cccc(Nc2nc(-c3sc(NC(=O)c4ccccc4)nc3C)cs2)c1	2	2	3	9	41	-20	/	/
CCn1ncc(-c2cc(C(=O)O)no2)c1C	/	-1	1	5	80*	360	6	3
O=C(NCCOc1ccccc1)C1Nc2ccc(C(F)(F)F)cc2C2c3ccccc3CC12 (stereo not given)	-8	4	10	6	87*	8	7	78*
Cc1noc(C)c1C(=O)N1CCC1(C)C(=O)NS(=O)(=O)c1ccc(F)cc1F (stereo not given)	5	/	/	/	/	/	/	/
CN(C(=O)c1ccc(Br)o1)C1CCS(=O)(=O)C1 (stereo not given)	-4	-2	-2	1	6	-4	/	/
